Molecules are shown by their SMILES. Several values for one entry are separate records, joined by “and”; a condition that tells them apart may be missing. Equal values may be shown once. Among all 16,000 compounds or so, about 2,600 (16%) were called active. Roughly 20% stayed inconclusive and do not appear here. Calls come from the whole dose curve; as a rule, active = well fitted curve in the direction sought with a large enough effect; inconclusive = small, poorly fitted or top-dose-only effect, or effect the other way; inactive = no such curve, though single readings can be large or run the other way. A selection follows. Where a structure was tested more than once in an assay, its records may differ in their call.
% is set by controls: 0 for no effect and ±100 for the full control effect.

In this assay the target is Cytochrome P450 2D6 (Homo sapiens) (UniProt P10635). In words: Cytochrome panel assay with activity outcomes. As to conditions: recombinant CYP, pro-luciferin dealkylation, luminescence, p450-cyp2d6; series mostly up to 57.1 µM.
Chain of Cytochrome P450 2D6 (Homo sapiens) (P10635 whole entry, looked up): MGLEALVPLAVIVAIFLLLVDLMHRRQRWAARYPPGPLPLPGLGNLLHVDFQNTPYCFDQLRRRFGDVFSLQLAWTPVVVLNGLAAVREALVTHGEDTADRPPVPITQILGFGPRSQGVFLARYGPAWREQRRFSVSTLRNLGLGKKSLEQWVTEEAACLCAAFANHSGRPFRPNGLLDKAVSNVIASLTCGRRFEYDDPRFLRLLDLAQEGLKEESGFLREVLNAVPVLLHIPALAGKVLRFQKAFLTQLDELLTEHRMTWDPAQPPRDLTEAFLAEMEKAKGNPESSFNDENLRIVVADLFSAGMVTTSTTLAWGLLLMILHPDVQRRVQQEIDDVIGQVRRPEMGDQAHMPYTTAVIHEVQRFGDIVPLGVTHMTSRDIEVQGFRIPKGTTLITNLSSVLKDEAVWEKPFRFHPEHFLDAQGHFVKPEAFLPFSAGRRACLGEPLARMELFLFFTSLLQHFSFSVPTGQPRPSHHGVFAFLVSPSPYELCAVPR
`CN[C@H](CC(=O)O)C(=O)O`: the AC50 result was “inactive”.

As to `O=C(O)C1(Nc2ccc(Cl)cc2)CCCC1`, the activity, negative = inhibition is 7.94% [at 11.4 µM] (inactive). In the case of `Cc1cccc(-c2c3c(=O)n(C)c(=O)n(C)c3cn2C2CCCCC2)c1`, the AC50 result was “inactive”.

For `CCN1CCN(C(=O)N[C@H](C(=O)N[C@@H]2C(=O)N3[C@@H]2SC(C)(C)[C@@H]3C(=O)O)c2ccccc2)C(=O)C1=O`, the activity, negative = inhibition is -0.322% [at 25.6 µM] (inactive). Same read-out and setting: the figure for `Cn1ncc2c(Nc3cccc(Cl)c3)nc(Nc3cccc(Cl)c3)nc21` is 16.7% [at 11.4 µM] (inactive). `CC(=O)NCCNc1ncnc2ccc(-c3ccc4c(c3)OCO4)cc12`: the concentration at half-maximal activity (AC50) was 10 µM (active).

In the case of `CC(C)NC(=O)N1CCCC2(CCN(S(=O)(=O)c3ccccc3)CC2)C1`, the half-maximal activity concentration (AC50) is 0.316 µM (active). Still for that read-out and setting: the entry for `NC(=O)Cn1c(=O)n(Cc2ccco2)c(=O)c2c3c(sc21)CCCCC3` is “inactive”; for `COc1ccc2cc3cc(C(=O)Nc4ccc5c(c4)OCO5)oc3nc2c1` it is “inactive”. Still for that read-out and setting: the entry for `COc1cc(/C=C2/C(=N)N3OC(C)=CC3=NC2=O)ccc1OCCOc1ccc(C)cc1` is “inactive”. On the same count and under the same terms, the entry for `COc1ccc(-n2nnnc2-c2cn(C)nc2C(F)(F)F)cc1` is “inactive”. With `O=C(COc1ccc(-c2ccccc2)cc1)N/N=C/c1ccccc1Br`, the AC50 entry is “inactive”. With `Clc1cccc(Cl)c1NC1=NCCN1`, the AC50 is 10 µM (active). Still for that read-out and setting: the entry for `CCOc1cc(C2NN=C(c3ccccc3)S2)ccc1OCc1ccccc1Cl` (configuration not stated) is “inactive”; for `CO/N=C(\C(=O)N[C@@H]1C(=O)N2C(C(=O)O)=C(COC(C)=O)CS[C@@H]12)c1csc(N)n1` it is “inactive”. On the same count and under the same terms, for `C[C@@H]1c2ccccc2CN1CC1=NCCN1` the value was “inactive”; for `Cc1cc(NC(=O)C2=C(O)c3ccccc3S(=O)(=O)N2C)no1`, “inactive”; for `CN1C(C(=O)Nc2ccccn2)=C(O)c2sccc2S1(=O)=O`, “inactive”. Still for that read-out and setting: the entry for `O=c1cc(N2CCOCC2)oc2c(-c3ccccc3)cccc12` is “inactive and 25.1 µM (active)”; for `Cc1ccccc1-c1ccc2ncnc(N3CCN(C)CC3)c2c1` it is “inactive”; for `CCOC(=O)CSc1cc(C(F)(F)F)nc(-c2ccccn2)n1` it is “inactive”.

Regarding `Cn1c(-c2ccc(F)cc2)cnc1NCc1ccc(F)cc1`, the AC50 is 0.0355 µM (active).

`O=C(CCC(=O)Nc1ccccc1)NNC(=O)c1cccs1`: the AC50 result is “inactive”. Consider `Cn1cc(-c2nc3cnc(N4CCNCC4)nc3n(C3CC3)c2=O)c2ccccc21`, for which the AC50 entry was “inactive”. The same measure, in the same setting: the entry for `O=C1C2C3C=CC(CC3)C2C(=O)N1/N=C/c1ccccc1O` (configuration not stated) is “inactive”; for `Cc1sc(NC(=O)C2C3CCC(O3)C2C(=O)O)c(C(=O)OC(C)C)c1-c1ccc(Cl)cc1` (configuration not stated) it is “inactive”. On the same count and under the same terms, the entry for `C/C(=N\NC(=O)c1ccc(Cl)cc1)c1ccc(Br)s1` is “inactive”; for `CO/N=C(\C)CCN1CCCCc2nc(C)c(C)cc21` it is 3.98 µM (active). `COc1cccc(-c2nc(NC3CC3)c3ccccc3n2)c1`: the concentration at half-maximal activity (AC50) is 7.94 µM (active). On to `CCOC(=O)NNC1CC(=O)N(c2ccc(OC)cc2)C1=O` (configuration not stated), for which the AC50 entry is “inactive”. Turning to `O=c1cc(N2CCN(c3ccccc3)CC2)[nH]c(=O)n1C1CCCCC1`, the AC50 entry is “inactive”. Same read-out and setting: for `Nc1ccc(N(c2ccccc2)c2ccc(N)cc2)cc1` the value was 14.1 µM (active). Still for that read-out and setting: for `CS(=O)(=O)N1CCC2(CCCN(c3ncccn3)C2)CC1` the value was 15.8 µM (active). Still for that read-out and setting: the figure for `OCCNc1nc(NCCC2=CCCCC2)nc(N2CCOCC2)n1` is 7.08 µM (active); for `COc1cccc(Cn2c(=O)c(CCc3ccccc3)nc3cnc(OC)nc32)c1` it is “inactive”.

`Cc1noc(C)c1C(=O)N1CCC2(CCCN(C(=O)NC(C)C)C2)CC1`: the AC50 result was “inactive”.

Turning to `NS(=O)(=O)c1ccc(N=Nc2ncccc2O)cc1`, the activity, negative = inhibition is -13% [at 11.4 µM] (inactive).

As for `N[C@@H](Cc1ccnnc1)C(=O)O`, the activity, negative = inhibition was -0.458% [at 11.4 µM] (inactive).

Turning to `O=C(Oc1ccccc1)N1CCC2(CCCN(c3ccccc3)C2)CC1`, the AC50 entry was “inactive”. Same read-out and setting: for `O=C(/C=C/c1ccc2ccccc2c1)c1ccoc1` the value was “inactive”.

Regarding `CC1Cc2ccccc2N1Cc1nc2cc(C(F)(F)F)ccc2c(=O)[nH]1` (configuration not stated), the AC50 result was “inactive”. The same measure, in the same setting: the entry for `CCc1ccc(NC(=O)CSc2nc3cc(C(=O)OC)ccc3c(=O)n2Cc2ccco2)cc1` is “inactive”; for `Cc1cc(C)c2c(-n3cccc3)n[nH]c2n1` it is 25.1 µM (active); for `COC(=O)C1=C(C)NC(C)=C([N+](=O)[O-])[C@H]1c1ccccc1C(F)(F)F` it is “inactive”. On the same count and under the same terms, for `COc1cccc(Cn2c(=O)c(-c3cccs3)nc3cnc(OCc4ccccc4)nc32)c1` the value was “inactive”. Still for that read-out and setting: for `CN(C)CC[C@@H](c1ccccc1)c1ccccn1` the value was “inactive”.

On to `Cn1nc(-c2ccc(N3CCOCC3)c(NS(=O)(=O)c3ccc(Cl)cc3)c2)c2ccccc2c1=O`, for which the AC50 result was “inactive”.

With `O=C1COc2ccc(OCc3ccc(F)cc3)cc21`, the AC50 result was “inactive”. Same read-out and setting: the entry for `O=C(O)CCc1ccc(-c2ccc(Cl)cc2)n1CCC(=O)O` is “inactive”. Consider `COCCCNC(=O)C(=O)N/N=C/c1ccc(OCC(=O)Nc2cccc(Cl)c2C)c(OC)c1`, for which the AC50 result was “inactive”.

On to `NS(=O)(=O)Cc1noc2ccccc12`, for which the AC50 entry is “inactive”.

For the compound `O=C(OCc1ccc(Cl)cc1)c1ccccc1C(=O)c1ccccc1`, the AC50 result was “inactive”. On the same count and under the same terms, for `CSc1nsc(SC)c1NC(=O)OCC1CCCO1` (configuration not stated) the value was “inactive”; for `COc1ccc(-c2nc3c([nH]2)c(=O)n(C)c(=O)n3C)c(OC)c1`, “inactive”; for `O=C(CSc1nc2ccccc2c(=O)n1CCCC(=O)N1CCCC1)NCc1ccco1`, “inactive”. On the same count and under the same terms, for `Cc1ccc(CONC(=O)/N=C/N(C)C)cc1` the value was “inactive”. Regarding `Cc1ccc(C2/C(=C(/O)c3ccc(Cl)cc3)C(=O)C(=O)N2CC2CCCO2)o1` (configuration not stated), the AC50 entry is “inactive”. The same measure, in the same setting: the entry for `CC(=O)Nc1ccc(NC(=O)C2CCN(S(=O)(=O)c3cccc4nonc34)CC2)cc1` is “inactive”; for `CCc1c(C)c(C#N)c2nc3ccccc3n2c1Nc1c(C)n(C)n(-c2ccccc2)c1=O` it is “inactive”; for `COc1ccc2c(c1)-c1ccccc1S(=O)(=O)N2C(C)=O` it is “inactive”. Still for that read-out and setting: for `C[C@H](Oc1ccccc1)C(=O)N[C@@H]1C(=O)N2[C@@H]1SC(C)(C)[C@@H]2C(=O)O` the value was “inactive”; for `Cc1cccc(CNc2ccnc(-c3ccccc3Cl)n2)c1`, 15.8 µM (active); for `O=C(NCCOC(=O)c1ccc(C(=O)OCCNC(=O)c2cccnc2)s1)c1cccnc1`, “inactive”.

On to `CCCCn1c(SCC(=O)Nc2nccs2)nc2ccccc2c1=O`, for which the AC50 entry was “inactive”. Still for that read-out and setting: the entry for `CCNc1ncc2nc(-c3ccccc3)c(=O)n(Cc3cccs3)c2n1` is “inactive”. The same measure, in the same setting: for `O=C1C2CCC(C(O)C2)N1Cc1ccccc1` (configuration not stated) the value was “inactive”. Consider `O=C1C2CCCN2C(c2ccccc2F)N1c1ccc(Cl)cc1` (configuration not stated), for which the AC50 entry is “inactive”. The same measure, in the same setting: the entry for `CC1CCN(c2cc(N3CCC(C)CC3)c([N+](=O)[O-])cc2/C=C(\C#N)c2nn(-c3ccccc3)c(N)c2C#N)CC1` is “inactive”; for `C/C(=N\NC(=O)c1ccccc1C)c1ccc(NC(=O)c2cccs2)cc1` it is “inactive”. The same measure, in the same setting: the figure for `CC(C)N(CCC(=O)c1ccc2ccccc2c1)Cc1ccccc1` is 2 µM (active) and inactive; for `Cc1cccc(CNc2cc(-c3cccc(NS(C)(=O)=O)c3)ncn2)c1` it is “inactive”; for `CC(=O)N(NC(=O)c1ccccc1Cl)C1CC(=O)N(c2ccc(C)cc2)C1=O` (configuration not stated) it is “inactive”.

As a reminder, the AC50 is the midpoint of the concentration-response curve, whichever way the signal moves.
